Here are results for 8 compounds from PMC5540273 (PLoS ONE, 2017).

Molecules are shown by their SMILES.

Test systems include TYRO3; ULK1; ULK2; ULK3; VRK2; WEE1; WEE2; WNK1; WNK2; WNK3; WNK4.
Holding throughout (settings): concentration: 1 μM, replicates: in singlicate; n = 1
For test [1], the system named is TYK2(JH2domain-pseudokinase).
The next test has as its system T1, VEGFR2.
T1 construct: gene KDR

For a further test, the system named is T2, VPS34.
T2 construct: gene PIK3C3

The subject of a further test is T3, YANK1.
T3 construct: gene STK32A

For another test, the system named is T4, YANK2.
T4 construct: gene STK32B

In a further test the test system is T5, YANK3.
T5 construct: gene STK32C

A further test relates to T6, YES.
T6 construct: gene YES1

The next test concerns T7, YSK1.
T7 construct: gene STK25

A further test deals with T8, YSK4.
T8 construct: gene MAP3K19
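Also: KINOMEscan kinase panel screen.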

With `Cl.Cl.NCC(NC(=O)c1cc(-c2cccnc2)c(-c2ccnc3[nH]ccc23)s1)c1ccccc1` (stereo not shown) [GSK1323434], the “%Inh” value is 37% in test [1]; 0% with TYRO3; 4% in the test on ULK1; 0% in the test on ULK2; 0% in the test with ULK3; 0% with VEGFR2. Besides, the “%Inh” value amounted to 45% in the test with VPS34; 15% with VRK2; 8% in the test on WEE1; 13% in the test with WEE2; 2% in the test on WNK1; 0% in the test on WNK2. Further, the “%Inh” value is 80% in the test on WNK3; 50% in the test on WNK4; 26% with YANK1; 0% in the test on YANK2; 14% in the test on YANK3; 18% in the test on YES. In addition, the figures for the “%Inh” value in the test on YSK1 and with YSK4 were 17% and 84%, respectively.
`Cl.O=C(Nc1ccc(Oc2ccc3[nH]c(NC(=O)c4ccco4)nc3c2)cc1)Nc1cc(C(F)(F)F)ccc1F` [GW683134]: the “%Inh” value in test [1] amounted to 24%; in the test on TYRO3 it was 42%; in the test with ULK1 it was 24%; in the test on ULK2, 0%; with ULK3, 32%; in the test on VEGFR2, 78%. The “%Inh” value turned out to be 0% in the test on VPS34; 15% with VRK2; 0% in the test on WEE1; 0% with WEE2; 2% in the test on WNK1; 0% in the test with WNK2. In addition, the “%Inh” value is 14% in the test on WNK3; 9% in the test with WNK4; 2% with YANK1; 0% in the test on YANK2; 14% in the test on YANK3; 61% with YES. In addition, the “%Inh” value stood at 0% in the test with YSK1 and 92.9% in the test with YSK4.
As for `CN(c1ccc(F)c(NC(=O)c2cccc(OC(C)(C)C#N)c2Cl)c1)c1ccc2nc(NC(=O)C3CC3)sc2n1`, the “%Inh” value turned out to be 0% in test [1]; 14% in the test on TYRO3; 2% in the test with ULK1; 0% with ULK2; 4% in the test on ULK3; 91.9% with VEGFR2. Also, the “%Inh” value with VPS34 stood at 0%; in the test with VRK2, 0%; in the test with WEE1, 0%; with WEE2, 17%; with WNK1, 0%; in the test with WNK2, 19%. Moreover, the “%Inh” value in the test on WNK3 came out at 0%; in the test with WNK4, 0%; in the test on YANK1, 0%; with YANK2, 0%; in the test with YANK3 it was 0%; in the test with YES it was 91.4%. The “%Inh” value in the test on YSK1 is given as 0%; in the test with YSK4, 20%.
Turning to `COc1cccc(CC(=O)N2CCc3cc(-c4cn(C)c5ncnc(N)c45)ccc32)c1` [GSK2608899], the “%Inh” value in test [1] is 39%; in the test with TYRO3 it was 0%; in the test with ULK1, 5%; in the test with ULK2, 5%; in the test with ULK3, 17%; in the test with VEGFR2, 64%. The “%Inh” value in the test with VPS34 stood at 0%; with VRK2 it was 0%; in the test on WEE1 it was 0%; in the test on WEE2, 0%; in the test with WNK1 it was 21%; in the test with WNK2, 52%. Moreover, the “%Inh” value is given as 54% in the test on WNK3; 12% in the test on WNK4; 13% in the test with YANK1; 0% in the test on YANK2; 8% in the test with YANK3; 16% with YES. Further, the “%Inh” value with YSK1 was 17%; in the test with YSK4, 96.9%.
For `CN(c1ccc(NC(=O)Nc2cccc(Cl)c2)cc1)c1ccnc(N)n1.Cl` [GW830707], the “%Inh” value is reported as 0% in test [1]; 0% in the test on TYRO3; 5% in the test on ULK1; 17% in the test on ULK2; 0% in the test on ULK3; 97.4% in the test with VEGFR2. Moreover, the “%Inh” value in the test with VPS34 turned out to be 0%; with VRK2 it was 0%; in the test on WEE1 it was 4%; in the test on WEE2, 0%; in the test with WNK1, 28%; in the test on WNK2, 12%. Besides, the “%Inh” value is 38% in the test on WNK3; 5% in the test with WNK4; 0% with YANK1; 16% in the test with YANK2; 29% with YANK3; 0% in the test on YES. In addition, the “%Inh” value was determined as 0% in the test with YSK1 and 67% in the test on YSK4.
In the case of `Cc1cc(-c2ccnc(Nc3cccc(C#N)c3)n2)cc(C)c1O` [GSK1440913], the “%Inh” value is listed as 99.4% in test [1]; 23% in the test on TYRO3; 1% in the test with ULK1; 0% in the test with ULK2; 54% in the test on ULK3; 6% in the test with VEGFR2. The “%Inh” value with VPS34 is listed as 70%; in the test with VRK2 it was 3%; in the test on WEE1 it was 0%; in the test on WEE2, 2%; with WNK1 it was 7%; with WNK2 it was 0%. In addition, the “%Inh” value with WNK3 is given as 4%; in the test with WNK4, 26%; in the test with YANK1, 7%; in the test on YANK2 it was 0%; with YANK3, 13%; in the test on YES, 19%. In addition, the entries for the “%Inh” value in the test on YSK1 and in the test on YSK4 were 4% and 97%, respectively.
For `CN(C)CCOc1ccc(-c2cc(-c3ccc(Cl)c(O)c3)c(-c3ccncc3)[nH]2)cc1.Cl.Cl` [SB-684387], the “%Inh” value in [1] came to 18%; in the test on TYRO3, 6%; in the test with ULK1, 6%; in the test on ULK2 it was 8%; in the test with ULK3 it was 14%; in the test on VEGFR2 it was 21%. For the same compound, the “%Inh” value worked out at 16% with VPS34; 45% in the test on VRK2; 7% in the test on WEE1; 0% in the test on WEE2; 11% in the test with WNK1; 21% in the test with WNK2. Besides, the “%Inh” value came to 47% in the test with WNK3; 33% with WNK4; 26% with YANK1; 28% in the test with YANK2; 0% with YANK3; 55% in the test with YES. In addition, the figures for the “%Inh” value in the test on YSK1 and in the test with YSK4 were 13% and 27%, respectively.
Turning to `Cl.N#CCc1ccc(Nc2nccc(Nc3ccc(Oc4ccccc4)cc3)n2)cc1` [GW639905], the “%Inh” value is listed as 72% in test [1]; 36% in the test on TYRO3; 23% in the test on ULK1; 0% in the test with ULK2; 15% in the test on ULK3; 0% with VEGFR2. The “%Inh” value in the test with VPS34 was 0%; with VRK2, 24%; in the test on WEE1, 0%; in the test with WEE2, 0%; in the test with WNK1 it was 15%; in the test on WNK2, 0%. The “%Inh” value is listed as 28% in the test with WNK3; 6% in the test on WNK4; 3% in the test on YANK1; 0% in the test with YANK2; 10% in the test with YANK3; 74% in the test on YES. Moreover, the “%Inh” value is reported as 0% in the test with YSK1 and 41% in the test on YSK4.
